Data published in the supplement of paper PMC6555819.

System: LXRa homodimer (NR concentration 270 nM)
Assay: PBM binding z-score (relative to random genomic background probes); higher = stronger binding; sequences stand for … in GC…GCGATTGACAGCGTAGAATGAAGG
Summary of the method: (§1)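 Random background probes are the reference for binding z-scores. These scores derive from regression-normalized fluorescence on custom Agilent 4×180K protein-binding microarrays incubated 1 h with ligand-free nuclear receptor dimers. Binding was detected with antibodies against each partner (one per run).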

Q: How did the PBM binding z-score turn out when ATTTGTAGGTTAGGGTCATTCAGAAAGTAGGGAA was run?
A: 2.51

Q: CATACAGGGACAGCTAGGCCAGAGTAGGGACGGC was tested. Which PBM binding z-score did it give?
A: -0.464

Q: How did the PBM binding z-score turn out when CAAACTAGGTCACCAGGACAGTGAAGAGGTTGGA was run?
A: 0.391

Q: With ATATGTAGCTTAGGGTCATTCAGAAAGTAGGGAA as the sequence, how does the PBM binding z-score read?
A: 1.67

Q: Which PBM binding z-score does the source give for CGAACTAGATCAAAGGACAGTGAAAGGCGACGTA here?
A: -0.396

Q: ATCTCTAGGTAAAGTTCAGCGAAAGATCGATAGA was tested. Which PBM binding z-score did it give?
A: 1.67

Q: CGCACTAGGTCAAAGGACAGTGAAAGGCGACGTA was tested. Which PBM binding z-score did it give?
A: 0.082

Q: Which PBM binding z-score does the source give for CGAACGAGGTCAGAACAGGACAGTGAAGGATGAT here?
A: 0.279

Q: With CGAACTAGGTCATCGAGGACAGTGAATACATTGA as the sequence, how does the PBM binding z-score read?
A: 0.3

Q: For CGTCCAAGGTCATAGGAGTTCAGTGAAGACAGAT, which PBM binding z-score is on record?
A: 5.13

Q: How did the PBM binding z-score turn out when CGAACTAGGTCAAAGGACAGTGAGAGGCGACGTA was run?
A: -0.449

Q: How did the PBM binding z-score turn out when TCTAGTTGGTGACGGAGGTCACACACGACGGGTA was run?
A: 1.85

Q: How did the PBM binding z-score turn out when CGAACTAAGTCAAAGGACAGTGAAAGGCGACGTA was run?
A: -0.153

Q: Which PBM binding z-score does the source give for CCTACTGGGTCATTCAGAGGTCATTGATCATATG here?
A: 6.38

Q: CGAACTAGGACATCCAGGACAGTGAATACATTGA was tested. Which PBM binding z-score did it give?
A: 0.0183

Q: With ATCGAAAAGTCGAAGGTGAGTATACCCACCCGAA as the sequence, how does the PBM binding z-score read?
A: -0.293

Q: For CGAACTAGGTCAAAGGAGAGTGAAAGGCGACGTA, which PBM binding z-score is on record?
A: -0.0759

Q: Which PBM binding z-score does the source give for CAAAGTAGGTCAAGAGGTCAAAGTCCGCTTCCCG here?
A: 6.36

Q: For CGAACTAGGTCACCAGGACAGTGACGAGGTTGGA, which PBM binding z-score is on record?
A: -0.221

Q: For CGAACTAAGTCACCAGGACAGTGAAGAGGTTGGA, which PBM binding z-score is on record?
A: -0.233

Q: Which PBM binding z-score does the source give for ATCTCTAGGTAACAAGGTCAGTGAAAGAGAGGAC here?
A: 0.814

Q: How did the PBM binding z-score turn out when CCTACTGGGCCATACAGAGGTCATTGATCATATG was run?
A: 5.31

Q: With TCTAGTTGGTTACGGAGGTCACACACGACGGGTA as the sequence, how does the PBM binding z-score read?
A: 3.06

Q: How did the PBM binding z-score turn out when CGAACTAGCTCAAAGGACAGTGAAAGGCGACGTA was run?
A: -0.493

Q: With CGAACTAGGTCAAAGGAAAGTGAAAGGCGACGTA as the sequence, how does the PBM binding z-score read?
A: -0.168

Q: With CCTGGCAGGCCAGGGTCACTCAAGCATTTCGCTT as the sequence, how does the PBM binding z-score read?
A: -0.539

Q: Which PBM binding z-score does the source give for ATCGAAATGTCGTGAGGTGAGTATACAGAAAGGC here?
A: -0.191

Q: ATATGTAGGTTAGGTTCATTCAGAAAGTAGGGAA was tested. Which PBM binding z-score did it give?
A: 0.871

Q: For CGAACTAGGTCAAAGGACAGTGCAAGGCGACGTA, which PBM binding z-score is on record?
A: 0.126

Q: CGAACTAGGTCAAAGGACAGTGAAAGGCGACGTA was tested. Which PBM binding z-score did it give?
A: 0.0195

Q: For AATACAGGGTCCTCGTAGGCCAGAGTACGCACAG, which PBM binding z-score is on record?
A: -0.268

Q: With GCTGCTAGGTTAACTGATGGTCAGCTAAAGCTCG as the sequence, how does the PBM binding z-score read?
A: -0.782

Q: For TAGCCTAGGTCAAGCGGGCCAGTATAGTGTCGGC, which PBM binding z-score is on record?
A: 0.0899

Q: With TTACGAAGGTGAAAGGTCGTTGATGCACGCCTTG as the sequence, how does the PBM binding z-score read?
A: 0.283

Q: Which PBM binding z-score does the source give for ATCGAAAGGTCGCAGGTGAGTATACCCACCCGAA here?
A: 0.17

Q: Which PBM binding z-score does the source give for CATACCGGGTCAGCTAGGCCAGAGTAGGGACGGC here?
A: -0.499

Q: With CGAACTAGGGCACCAGGACAGTGAAGAGGTTGGA as the sequence, how does the PBM binding z-score read?
A: -0.377

Q: ATATGTAGGTTAGGGTCATTCCGAAAGTAGGGAA was tested. Which PBM binding z-score did it give?
A: 1.27

Q: For ACTCGGAGGACAAACGTCAGAGCTACGCCAGTGA, which PBM binding z-score is on record?
A: -0.482

System: LXRb:RXRa (NR concentration 270 nM, RXRa partner concentration 90 nM)
Assay: as above
Summary of the method: as §1

Q: For ATTTGTAGGTTAGGGTCATTCAGAAAGTAGGGAA, which PBM binding z-score is on record?
A: 4.9

Q: CATACAGGGACAGCTAGGCCAGAGTAGGGACGGC was tested. Which PBM binding z-score did it give?
A: -0.85

Q: CAAACTAGGTCACCAGGACAGTGAAGAGGTTGGA was tested. Which PBM binding z-score did it give?
A: 1.92

Q: ATATGTAGCTTAGGGTCATTCAGAAAGTAGGGAA was tested. Which PBM binding z-score did it give?
A: 4.49

Q: With CGAACTAGATCAAAGGACAGTGAAAGGCGACGTA as the sequence, how does the PBM binding z-score read?
A: -0.5

Q: Which PBM binding z-score does the source give for ATCTCTAGGTAAAGTTCAGCGAAAGATCGATAGA here?
A: 1.65

Q: Which PBM binding z-score does the source give for CGCACTAGGTCAAAGGACAGTGAAAGGCGACGTA here?
A: 1.83

Q: How did the PBM binding z-score turn out when CGAACGAGGTCAGAACAGGACAGTGAAGGATGAT was run?
A: 2.95

Q: With CGAACTAGGTCATCGAGGACAGTGAATACATTGA as the sequence, how does the PBM binding z-score read?
A: 1.9

Q: Which PBM binding z-score does the source give for CGTCCAAGGTCATAGGAGTTCAGTGAAGACAGAT here?
A: 5.15

Q: For CGAACTAGGTCAAAGGACAGTGAGAGGCGACGTA, which PBM binding z-score is on record?
A: 1.41

Q: How did the PBM binding z-score turn out when TCTAGTTGGTGACGGAGGTCACACACGACGGGTA was run?
A: 2.9

Q: How did the PBM binding z-score turn out when CGAACTAAGTCAAAGGACAGTGAAAGGCGACGTA was run?
A: -0.345

Q: How did the PBM binding z-score turn out when CCTACTGGGTCATTCAGAGGTCATTGATCATATG was run?
A: 5.36

Q: CGAACTAGGACATCCAGGACAGTGAATACATTGA was tested. Which PBM binding z-score did it give?
A: -0.213

Q: With ATCGAAAAGTCGAAGGTGAGTATACCCACCCGAA as the sequence, how does the PBM binding z-score read?
A: -0.264

Q: CGAACTAGGTCAAAGGAGAGTGAAAGGCGACGTA was tested. Which PBM binding z-score did it give?
A: 1.64

Q: CAAAGTAGGTCAAGAGGTCAAAGTCCGCTTCCCG was tested. Which PBM binding z-score did it give?
A: 5.69

Q: CGAACTAGGTCACCAGGACAGTGACGAGGTTGGA was tested. Which PBM binding z-score did it give?
A: 1.53

Q: For CGAACTAAGTCACCAGGACAGTGAAGAGGTTGGA, which PBM binding z-score is on record?
A: -0.378

Q: With ATCTCTAGGTAACAAGGTCAGTGAAAGAGAGGAC as the sequence, how does the PBM binding z-score read?
A: 1.9

Q: How did the PBM binding z-score turn out when CCTACTGGGCCATACAGAGGTCATTGATCATATG was run?
A: 3.73

Q: TCTAGTTGGTTACGGAGGTCACACACGACGGGTA was tested. Which PBM binding z-score did it give?
A: 3.14

Q: For CGAACTAGCTCAAAGGACAGTGAAAGGCGACGTA, which PBM binding z-score is on record?
A: -0.766

Q: How did the PBM binding z-score turn out when CGAACTAGGTCAAAGGAAAGTGAAAGGCGACGTA was run?
A: 1.2

Q: With CCTGGCAGGCCAGGGTCACTCAAGCATTTCGCTT as the sequence, how does the PBM binding z-score read?
A: 2.18

Q: ATCGAAATGTCGTGAGGTGAGTATACAGAAAGGC was tested. Which PBM binding z-score did it give?
A: -0.0754

Q: How did the PBM binding z-score turn out when ATATGTAGGTTAGGTTCATTCAGAAAGTAGGGAA was run?
A: 2.34

Q: How did the PBM binding z-score turn out when CGAACTAGGTCAAAGGACAGTGCAAGGCGACGTA was run?
A: 1.63

Q: With CGAACTAGGTCAAAGGACAGTGAAAGGCGACGTA as the sequence, how does the PBM binding z-score read?
A: 1.9

Q: AATACAGGGTCCTCGTAGGCCAGAGTACGCACAG was tested. Which PBM binding z-score did it give?
A: -0.362

Q: How did the PBM binding z-score turn out when GCTGCTAGGTTAACTGATGGTCAGCTAAAGCTCG was run?
A: 0.138

Q: TAGCCTAGGTCAAGCGGGCCAGTATAGTGTCGGC was tested. Which PBM binding z-score did it give?
A: 1.78

Q: Which PBM binding z-score does the source give for TTACGAAGGTGAAAGGTCGTTGATGCACGCCTTG here?
A: 2.75

Q: How did the PBM binding z-score turn out when ATCGAAAGGTCGCAGGTGAGTATACCCACCCGAA was run?
A: 2.74

Q: For CATACCGGGTCAGCTAGGCCAGAGTAGGGACGGC, which PBM binding z-score is on record?
A: 1.04

Q: How did the PBM binding z-score turn out when CGAACTAGGGCACCAGGACAGTGAAGAGGTTGGA was run?
A: -0.672

Q: Which PBM binding z-score does the source give for ATATGTAGGTTAGGGTCATTCCGAAAGTAGGGAA here?
A: 4.26

Q: Which PBM binding z-score does the source give for ACTCGGAGGACAAACGTCAGAGCTACGCCAGTGA here?
A: -0.769
